Pf growth 48h: P. falciparum growth inhibition at 48 hours (one generation). 310,000 compounds, 5.9% hits. Potency, µM (series often up to 28.7 µM), for the others: top-dose activity change, negative = inhibition, most hits filed as inhibitors. P. falciparum luciferase growth in erythrocytes, 48 h; note: potency is the fitted concentration of half-maximal effect; % is set by controls: 0 for no effect and ±100 for the full control effect
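Cell-based growth assay: transgenic P. falciparum expressing firefly luciferase, cultured in red cells within RPMI 1640 containing 0.5% w/v Albumax, 24 mM bicarbonate and gentamycin. A drop in luciferase activity indicates inhibition.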
Pf growth 96h: P. falciparum growth inhibition at 96 hour, primary screen for plastid delayed-death inhibitors | P. falciparum luciferase reporter growth, 96 h | Potency, µM (series often up to 28.7 µM), for the others: top-dose activity change, negative = inhibition, usual class: inhibitors | 320,000 compounds, 6.9% hits | AID 504834; note: potency is the fitted concentration of half-maximal effect; % is set by controls: 0 for no effect and ±100 for the full control effect
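Readout is luminescence from an integrated firefly luciferase in P. falciparum. Red cells, 2% hematocrit and 0.05% parasitemia final, were cultured with compound through two parasite generations (96 hours) at 37 C, 5% CO2.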
CHX counter: counter-screen for Shiga toxin inhibitors: cycloheximide protein synthesis inhibition. max response, %. cell reporter, cycloheximide protein synthesis inhibition counterscreen. AID 2314. 300,000 compounds, 12% hits; in the data active = max response mostly above about 13%, no sharp cut-off; inactive = mostly below about 14%; note: read at 38.3 µM for the half of the compounds with a filed dose; 0% is about no effect
Shiga toxin inh: Shiga toxin inhibition; inhibition, % at 38.7 µM; Vero cells, Shiga toxin protein synthesis inhibition reporter; 290,000 compounds, 9.2% hits; in the data active = inhibition mostly above about 28%, no sharp cut-off; inactive = mostly below about 43%; note: 0% is about no effect
AMA1-RON2 inh: AMA1-RON2 (P. falciparum) interaction inhibition; AlphaScreen AMA1-biotinylated RON2 peptide binding; Potency, µM (top dose mostly 58.2 µM), without a hit: at the highest dose activity change, negative = inhibition, usual class: inhibitors; 360,000 compounds, 0.2% hits; AID 720542;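 note: potency is the fitted concentration of half-maximal effect; 0% = vehicle wells and -100% = peptide control; nearly all actives have a fitted effect of over 45% in size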
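AMA1 (3D7) with his tag at 25 nM final met compounds first, then biotinylated RON2 peptide at 25 nM; detection used donor plus acceptor beads, 10 µg/mL apiece, read by AlphaScreen after 30 min at room temperature.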
SARS PLpro yeast: inhibitors of SARS-CoV papain-like protease in yeast | S. cerevisiae expressing SARS-CoV PLpro, growth rescue | AID 485353 | 330,000 compounds, 0.19% hits | Potency, µM (series often up to 32.9 µM), for the others: top-dose activity, positive = growth rescue, actives largely listed as activators; calls by dose curve; note: potency is the fitted concentration of half-maximal effect; 0% is about no effect; nearly all actives have a fitted effect of over 55% in size
Starred values were filed as active, the others as inactive; ? = inconclusive; nt = no result given. The list is not random: actives were taken first. Their share in the collection is about 19%. Unless noted, calls come from the whole dose curve; as a rule, active = well fitted curve in the direction sought with a large enough effect; inconclusive = small, poorly fitted or top-dose-only effect, or another doubt; inactive = no such curve, though single readings can be large; an effect the other way counts as inactive or inconclusive.

SMILES	Pf growth 48h	Pf growth 96h	CHX counter	Shiga toxin inh	AMA1-RON2 inh	SARS PLpro yeast
COc1ccc(CCN2CC(C(=O)NCCc3ccccc3C)CCC2=O)cc1 (centres undefined)	-1.8%	23.5%	-2.6	3.8	8.1%	-0.6%
COc1cccc(N2C(=O)CC(c3c[nH]c4ccccc34)C2=O)c1 (centres undefined)	-2.2%	nt	9.8	21.7	-10.3%	1.9%
CCCC[n+]1ccn(-c2nc3ccccc3nc2[N-]S(=O)(=O)c2cccs2)c1	?	5.86µM*	2.4	10.9	16.6%	0.0%
Cc1ccccc1OCC(=O)Nc1ccc2[nH]ncc2c1	23.1%	11.7µM*	14.6*	16.4	-13.6%	-4.0%
Brc1ccc2[nH]c3nc(SCCN4CCOCC4)nnc3c2c1	7.1%	14.6%	0.3	-4.5	-12.0%	-1.1%
COc1ccccc1-c1nnc(NC(=O)c2ccc(S(=O)(=O)N(C)Cc3ccccc3)cc2)o1	-13.9%	10.4µM*	-1.3	-5.1	-8.2%	16.3%
On1onc2c3cc(-c4ccccc4)nc3ccc21	?	nt	69.3*	127.7*	-25.7%	-12.0%
COc1ccc2c(c1)[C@H]1[C@H](CO2)[C@H](c2ccccc2)[C@]2(C)C(=O)Nc3cc(OC)c(OC)cc3C(=O)N12	9.28µM*	?	nt	nt	-8.2%	-1.4%
COc1ccc(C(=O)Nc2ccc(-c3nnn(CC(=O)NCc4ccco4)n3)cc2)cc1	2.2%	24.4%	-3.0	-5.4	-7.4%	-0.3%
CCc1nc2c(OCc3cccc(Cl)c3)cccn2c1N(C)C(=O)Nc1ccccc1OC	nt	nt	nt	nt	-21.3%	nt
COc1ccc(CCNc2ccc([N+](=O)[O-])cn2)cc1	?	13.1µM*	-3.0	-2.0	9.2%	-11.2%
Cc1ccc(NC(=O)CCCCCC2NC(=O)NC2C)cc1 (centres undefined)	-14.6%	nt	2.2	-2.4	0.212µM*	1.9%
O=C(CCC(=O)Nc1nnc(C2CCCCC2)s1)NCC1CCCO1 (centres undefined)	nt	-28.2%	-4.6	-6.2	1.0%	-1.1%
CCn1c(SCC(=O)Nc2cccc(F)c2)nc2c(c1=O)SC(C)C2 (centres undefined)	4.15µM*	2.62µM*	-1.8	4.1	-5.7%	9.9%
COc1ccccc1CN(Cc1nc2ccccc2c(=O)[nH]1)S(=O)(=O)c1ccc(C)cc1	5.86µM*	nt	-5.6	-20.6	50.9%	-8.4%
CCOC(=O)C1CCCN(C(=O)C(=O)Nc2ccc3nc4n(c(=O)c3c2)CCCCC4)C1 (centres undefined)	?	81.2%	-3.3	-3.7	4.3%	2.5%
CN(C)c1ccc(/C=C/c2ccncc2)cc1	25.1%	-6.7%	32.0*	68.0*	-1.5%	-0.6%
CC1C/C(=C/c2cccn2C)C(=O)/C(=C/c2cccn2C)C1 (centres undefined)	nt	?	29.1*	48.5*	?	-14.8%
O=C1c2cccc3c(N4CCCCC4)ccc(c23)C(=O)N1c1cccc(O)c1	?	10.2%	60.8*	89.8*	21.2%	0.2%
Cc1ccc(/C=C/C(=O)N2CCc3ccccc3C2)cc1	nt	34.0%	11.4*	12.3	-0.2%	-1.3%
c1ccc(N(c2ccccc2)c2nc(N3CCOCC3)nc(N3CCOCC3)n2)cc1	nt	nt	-1.7	-18.7	nt	-1.7%
Cc1ccc(COC(=O)c2cc(S(=O)(=O)N3CCOCC3)ccc2C)cc1	9.28µM*	13.1µM*	nt	nt	12.2%	-7.5%
Cc1cc(C)c(S(=O)(=O)N2CCN(CCN3C(=O)c4cccc5cccc(c45)C3=O)CC2)cc1[N+](=O)[O-]	16.0%	?	-5.5	-15.6	nt	-2.7%
Cc1ccc(OCC(=O)Nc2ccc(N3CCN(C(=O)c4ccco4)CC3)cc2)cc1	?	5.22µM*	1.6	5.9	10.9%	-1.6%
CC(C)OC(=O)Nc1ccc2nc(-c3cscn3)[nH]c2c1	-17.9%	-20.8%	nt	nt	nt	nt
SMILES	Pf growth 48h	Pf growth 96h	CHX counter	Shiga toxin inh	AMA1-RON2 inh	SARS PLpro yeast
CC1(c2cccc(Br)c2)NC(=O)NC1=O (centres undefined)	5.3%	7.9%	-2.1	-8.3	-16.1%	-0.9%
Cc1c(C(=O)NCc2ccc3c(c2)OCO3)oc2ccc(S(=O)(=O)N3CCCC3)cc12	11.7µM*	?	0.4	-11.9	-8.3%	-3.5%
CN1CCN(/C=N/c2sc3c(c2C#N)CCCCC3)CC1	66.9%	328.8%	45.7*	88.8*	-5.5%	?
CC(=O)O[C@H]1[C@H](C)OC=C[C@@H]1OC(C)=O	9.6%	-22.9%	-0.6	-13.9	19.5%	6.6%
CCOc1ccccc1-c1nnc(CS(=O)(=O)c2ccccc2)o1	?	-13.5%	6.1	-5.4	-1.7%	3.1%
COC(=O)c1c(NC(=O)CCS(=O)(=O)c2ccccc2)sc2c1CCN(C)C2	13.1µM*	?	0.1	-7.8	5.6%	0.6%
Cc1ccc(OCC(=O)OCCN2C(=O)c3ccccc3C2=O)cc1C	9.9%	1.85µM*	-1.5	-1.8	-0.4%	-16.6%
O=C(CSCc1ccc(F)cc1)N1CCOCC1	nt	91.1%	58.3*	81.5*	9.7%	2.9%
N/C(=N\OC(=O)c1ccccc1)c1ccccn1	-35.2%	?	-7.9	-19.8	-8.4%	-5.9%
COc1ccc(NC(=O)/C(C#N)=C\c2ccc(-c3cc(C(=O)O)ccc3C)o2)cc1	17.1%	101.2%	1.4	8.9	-3.8%	1.9%
S=c1[nH]cnc2sc(Nc3ccccc3)nc12	0.0%	?	-1.4	-5.3	3.4%	2.1%
CC(=O)Nc1ccc(S(=O)(=O)N2CCN(c3cc(C)ccc3C)CC2)cc1	-19.7%	13.1µM*	-4.7	-12.6	-9.0%	-30.4%
CC1CC=CC2C1C(=O)N(Cc1ccccc1)C2c1ccc(-c2cc3ccccc3s2)cc1F (centres undefined)	nt	nt	48.8*	96.4*	nt	nt
O=C(OCC(=O)N1CCCc2ccccc21)c1cc(Br)ccc1O	51.2%	?	nt	nt	-17.7%	-0.9%
CCCCOc1ccc(/C(N)=N/O)cc1	99.1%	?	43.3*	82.3*	-1.6%	-1.0%
CCOc1ccc2c(c1)C(=NNC(=O)c1ccccn1)c1cc(OCC)ccc1-2	nt	nt	nt	nt	8.9%	nt
CC(C)(C)NC(=O)CCN1CCOCC1	2.1%	nt	-4.1	-30.4	47.1%	1.4%
COc1ccc(CCNC(=O)CC2SC(N)=NC2=O)cc1OC (centres undefined)	-11.0%	13.7%	-2.5	8.7	2.5%	-4.0%
CSc1ncccc1C(=O)Nc1cccc(S(=O)(=O)N(C)c2ccccc2)c1	9.28µM*	?	nt	nt	0.0%	7.8%

From PubChem BioAssay
